In PubChem BioAssay AID1047 (SRMLSC, 2008):
About 1,400 (93%) of roughly 1,500 compounds were called active. The set was probably picked from earlier hits. Not all results are given here. Measured potencies and affinities stand elsewhere. Values without a mark were called inactive. How the calls were made is not given here.

test: growth suppression of PTEN-null colon cells, dose response, cell-based, HCT116 PTEN knockout (AID 1047); conditions: CellTiter-Glo, 60 h; series mostly up to 30 µM; viability: at the top concentration

Structure (SMILES) | viability [%]
CCCNC(=O)OC[C@H]1O[C@H](CCO/N=C/[C@@H](NS(=O)(=O)c2ccc(C)cc2)[C@H](C)/C=C/CC(=O)OC)C=C[C@@H]1Oc1ccc(OC)cc1 | 80.8
Cc1nn(C(=O)N2CCOCC2)c(C)c1C | 102
CCN1CCN(Cc2ccc(OCc3ccccc3)cc2)CC1 | 96.5
O=C(Nc1cccc(C(F)(F)F)c1)/C(=C\c1ccco1)NC(=O)c1cccs1 | 84.9
CSc1n[nH]c(NCc2cccs2)n1 | 97.2
Nc1nnc(SCc2ccc(Cl)cc2)s1 | 89.9
COC(=O)c1cc(OC)c(OC)cc1NC(=O)c1ccccc1 | 96.4
C=CCNC(=O)c1ccccc1NC(=O)c1ccccc1C | 92.4
CN1CCN(c2nc(N3CCN(c4ccccc4)CC3)ncc2F)CC1 | 81.6
O=C(c1ccc2c(=O)n(CC3CCCO3)c(=S)[nH]c2c1)N1CCN(c2ccccc2)CC1 (stereo not given) | 94
Cc1ccc(CNc2ccc(O)cc2)cc1 | 98.5
OC1(c2cccc(C(F)(F)F)c2)CCN(c2ccc(-c3ccccc3)nn2)CC1 | 92.9
COc1cc2c(cc1OC)C1(Nc3c-2c(C)nn3-c2ccccc2)C(=O)Nc2ccccc21 (stereo not given) | 91.2
CCOc1ccccc1NC(=O)Cn1cnc2c(nnn2-c2cccc(OC)c2)c1=O | 96.3
O=C(COc1ccc(/C=N/NC(=O)c2cc3ccccc3o2)cc1Cl)Nc1ccccc1 | 87.9
O=C(NCc1ccc2c(c1)OCO2)c1ccc2c(c1)C(=O)N(CC1CCCO1)C2=O (stereo not given) | 98.1
CCOC(=O)C1=C(C)NC(=S)N(C(C)=O)C1c1ccc(Cl)cc1 (stereo not given) | 82.1
CCC(Sc1nc2sc(C(=O)OC)c(C)c2c(=O)n1N)C(=O)N(CC)CC (stereo not given) | 89.6
N#CC(c1ccc(Cl)nn1)c1ccc(Cl)cc1Cl (stereo not given) | 90.3
COc1ccc(CCN2C(=O)CN(Cc3ccccc3)CC2=O)cc1OC | 89.9
CC(=O)c1c(C)nc(-c2ccc(Cl)cc2Cl)n1O | 103
CCOC(=O)Nc1ccc(C)cc1Br | 100
Cc1cc2ncn(C(=O)N3CCC(C)CC3)c2cc1C | 104
Cc1cc(NC(=O)CSc2nc(-c3cccnc3)ccc2C#N)no1 | 106

Structure (SMILES) | viability [%]
O=C(CSc1nnc(-c2ccccc2Cl)o1)Oc1ccc(Br)cc1 | 98.8
Cc1cccc(CS(=O)(=O)c2nnc([C@H](Cc3ccccc3)NC(=O)OC(C)(C)C)o2)c1 | 93.7
O=C(Nc1cccc(C(F)(F)F)c1)C12CC3CC(CC(C3)C1)C2 | 89.8
Cc1cc(NC(=O)CN2CCN(c3ccc(O)cc3)CC2)no1 | 86.1
Cc1ccc(C(=O)c2coc3c2C(=O)C(=O)c2ccccc2-3)cc1 | 96.7
COCCN1C(=O)c2oc3ccccc3c(=O)c2C1c1ccc(OC)c(OC)c1 (stereo not given) | 84.9
O=C(NC(=S)Nc1ccc2c(c1)OCO2)c1ccc(Cl)cc1 | 83.4
CCN(CC)c1ccc(N=Cc2ccc(N(CC)CC)cc2O)cc1 | 95.8
Cc1ccc(C(=O)Nc2ccccc2C(=O)NC(C(=O)O)C(C)C)cc1 (stereo not given) | 95.5
Cc1cc(NS(=O)(=O)c2ccccc2)cc(Cl)c1O | 93.7
O=C(Nc1cccc2ccccc12)N1CCN(Cc2ccc3c(c2)OCO3)CC1 | 97.6
CCCCn1c(=NC(=O)c2ccco2)c(C(=O)OCC)cc2c(=O)n3ccccc3nc21 | 72.2
CS(=O)(=O)c1nc(-c2cccs2)cc(C(F)(F)F)n1 | 97.9
COCCNC(=O)NC1(C(F)(F)F)Oc2ccc(Cl)cc2O1 (stereo not given) | 87.3
O=C(NCc1ccc(F)cc1)C1C2C=CC3(CN(Cc4cccnc4)C(=O)C13)O2 (stereo not given) | 102
Cc1c(Cl)ccc2sc(NC(=O)CN3C(=O)c4ccccc4C3=O)nc12 | 103
COc1ccc(S(=O)(=O)CCC(=O)N(C)c2ccc(OC)cc2OC)cc1 | 81.1
CCCCN(C)C(=O)C1CCC(=O)N(c2cc(OC)c(OC)c(OC)c2)C1c1ccc(OC)cc1 (stereo not given) | 94.9
CCCCS/C(N)=N/N=C/c1ccccc1O | 90.8
N/C(=N\c1nc(C(F)(F)F)cc(=O)[nH]1)Nc1ccc(Cl)cc1 | 91.2
COc1ccc(N2CCN(C(c3cc(OC)ccc3OC)c3nnnn3CC3CCCO3)CC2)cc1 (stereo not given) | 86.8
N/C(=N\OC(=O)C12CC3CC(CC(C3)C1)C2)c1ccccc1 | 86.5
Cc1cc(C)c2c(=O)n(CC(=O)N3CCC(Cc4ccccc4)CC3)sc2n1 | 95.1
COC(=O)CN1C(C)=Nc2ccc(Br)cc2C1c1ccccc1 (stereo not given) | 89.8

Structure (SMILES) | viability [%]
CCCC/C(C)=N\NC(=O)CNS(=O)(=O)c1ccc([N+](=O)[O-])cc1 | 111
CCCC(=O)Nc1sc2c(c1C#N)CCCCC2 | 93.2
Oc1ccc(C=Nc2ccc3ncccc3c2)c(O)c1 | 86.3
CCCCN1C[C@H](O)[C@@H](O)[C@H](O)[C@H]1CO | 92
COc1cccc2cc(C(=O)N(C)C)c(=O)oc12 | 89.8
CC1CCN(CC(=O)N2c3ccccc3CCc3ccccc32)CC1 | 94.3
CCOc1ccc(C2/C(=C(\O)c3c(C)[nH]c(C(=O)OC)c3C)C(=O)C(=O)N2CCN(C)C)cc1 (stereo not given) | 105
O=C(NCc1ccccn1)c1c(O)c2cccc3c2n(c1=O)CC3 | 88
COC(C)(C)[C@H](O)COc1c2ccoc2cc2oc(=O)ccc12 | 97.6
Nc1c(NCCN2CCOCC2)c2ccccc2oc1=O | 88.3
O=C(Nc1cccc(-c2nnc(-c3ccccc3)o2)c1)C1CCCCC1 | 94
COc1ccc(C(C)=O)cc1CSc1nc2ccccc2o1 | 94
O=C(Nc1cccc2ccccc12)c1onc2c1CCCC2 | 94.1
CNC(=O)C1C(=S)NC(N)=C(C#N)C1c1ccccc1 (stereo not given) | 90.6
CC(C(=O)NC(=O)NCc1ccccc1)N1C(=O)c2ccccc2C1=O (stereo not given) | 98.9
CCOC(=O)c1c(-c2ccc(C)cc2)csc1NC(=O)/C(C#N)=C/c1ccc(O)c(OC)c1 | 93.9
CCN(CC)S(=O)(=O)c1ccc(NC2CCCc3ccccc32)nc1 (stereo not given) | 93.2
Cc1ccc(C(=O)NCCc2nnc(SCC(=O)Nc3nc(-c4ccccc4)cs3)n2C)cc1 | 87.6
CCn1c(CNc2ccc(OC)cc2)nnc1SCC(=O)c1ccc(OC)cc1 | 86.7
CCN(CC)c1ccc(NC2=C(Cl)C(=O)c3ccccc3C2=O)cc1 | 89.3
CCCC(=O)Nc1ccc(C)c(O)c1 | 87.6
CCn1c(Cc2ccc(OC)cc2)nnc1SCC(=O)Nc1cccc(C(=O)OC)c1 | 95.5
